{
  "source": "PubChem BioAssay",
  "key": {"[1]": {"assay": "liver-stage malaria parasite growth inhibition, primary screen, cell-based, HepG2, luciferase luminescence, HepG2 viability (AID 624349; in the data active means parasite load remaining mostly below about 12%, no sharp cut-off; inactive means mostly above about 10%;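 on all read-outs here: 100% = mean of DMSO negative control wells on the same plate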)", "details": "P. berghei liver stage in HepG2, luciferase luminescence, concentration not given here; parasite load remaining: stronger effect = lower value; viability: measured here: HepG2 viability without parasites"}, "[2]": {"biological_target": "6-phosphogluconate dehydrogenase, decarboxylating (Homo sapiens) (UniProt P52209)", "sequence (P52209 whole entry, looked up)": "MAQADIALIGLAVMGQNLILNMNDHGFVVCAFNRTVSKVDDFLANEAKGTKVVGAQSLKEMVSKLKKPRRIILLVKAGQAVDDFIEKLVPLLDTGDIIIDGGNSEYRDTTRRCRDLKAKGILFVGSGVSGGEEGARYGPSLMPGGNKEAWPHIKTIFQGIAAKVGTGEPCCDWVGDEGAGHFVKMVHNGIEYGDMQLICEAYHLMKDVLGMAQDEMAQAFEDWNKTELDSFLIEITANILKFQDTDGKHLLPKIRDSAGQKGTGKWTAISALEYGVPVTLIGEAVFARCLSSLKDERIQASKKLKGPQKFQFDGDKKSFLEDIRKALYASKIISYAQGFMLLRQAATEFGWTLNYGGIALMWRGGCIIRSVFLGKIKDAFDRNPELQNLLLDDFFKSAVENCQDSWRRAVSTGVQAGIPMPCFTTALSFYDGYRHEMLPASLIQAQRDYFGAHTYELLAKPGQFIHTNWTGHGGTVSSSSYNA", "assay": "6PGD enzyme inhibitors, primary screen, biochemical, human, recombinant enzyme, NADPH absorbance (AID 1159550)", "details": "recombinant 6PGD, NADPH absorbance 341 nm; at 10 µM; stronger effect = higher value"}, "[3]": {"assay": "differential killing of epithelial or mesenchymal cells, primary screen, imaging, PC-3E GFP, TEM4-18 mCherry, co-culture (AID 1345086;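 active means compounds killing one labelled cell type while sparing the other, by normalised counts and ratio limits, not self-fluorescent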;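 on all read-outs here: cells exposed to compound for 72 h before imaging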;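 on red/green cell ratio (normalised): normalised mesenchymal count divided by normalised epithelial count so high means epithelial killing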)", "details": "imaging cell counts, at 1 µM; for red/green cell ratio (normalised): actives lie on both sides, counts scaled to control wells, 1 = unselective"}, "[4]": {"assay": "sensitizers of A549 cells to miR-34 induction, primary screen, imaging, A549 dox-inducible miR-34, nuclei and caspase counts (AID 1347080;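 active means compounds whose cell count with miR-34 switched on is under 0.7 times the count with it off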)", "details": "A549 miR-34 inducible, Hoechst nuclei count, 48 h"}, "[5]": {"biological_target": "Mitogen-activated protein kinase 7 (Homo sapiens) (UniProt Q13164)", "sequence (Q13164 whole entry, looked up, the tested form may be a part)": "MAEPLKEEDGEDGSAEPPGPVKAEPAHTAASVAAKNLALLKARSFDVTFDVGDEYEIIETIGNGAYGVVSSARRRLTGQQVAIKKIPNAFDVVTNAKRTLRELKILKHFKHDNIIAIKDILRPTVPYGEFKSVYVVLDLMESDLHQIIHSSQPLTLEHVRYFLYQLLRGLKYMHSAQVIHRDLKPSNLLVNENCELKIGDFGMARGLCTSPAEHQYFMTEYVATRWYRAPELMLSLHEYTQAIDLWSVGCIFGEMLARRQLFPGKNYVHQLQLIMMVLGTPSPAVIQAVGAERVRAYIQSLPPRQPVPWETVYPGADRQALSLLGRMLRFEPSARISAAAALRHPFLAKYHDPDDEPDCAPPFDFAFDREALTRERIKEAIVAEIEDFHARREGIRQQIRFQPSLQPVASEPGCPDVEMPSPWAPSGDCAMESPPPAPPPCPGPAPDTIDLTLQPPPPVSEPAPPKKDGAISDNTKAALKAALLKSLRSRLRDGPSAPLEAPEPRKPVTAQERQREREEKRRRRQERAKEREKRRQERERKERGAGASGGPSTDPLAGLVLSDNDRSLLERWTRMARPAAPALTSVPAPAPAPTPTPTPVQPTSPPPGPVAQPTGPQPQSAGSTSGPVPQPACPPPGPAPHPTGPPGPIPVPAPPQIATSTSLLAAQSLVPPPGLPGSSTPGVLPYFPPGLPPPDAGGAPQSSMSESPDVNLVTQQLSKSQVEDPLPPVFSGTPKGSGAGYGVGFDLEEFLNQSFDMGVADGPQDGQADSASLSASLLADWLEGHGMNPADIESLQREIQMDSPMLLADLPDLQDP", "assay": "ERK5 transactivation activators in reporter cells, primary screen, cell-based, HTS (AID 1508626;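 active means luciferase signal above three times the same-plate solvent-only control wells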;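 further: luciferase driven by Gal4-ERK5 fusion binding five Gal4 sites before minimal TATA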)", "details": "HeLa Gal4-ERK5 transactivation, 18 h, at 5 µM, stronger effect = higher value"}, "[6]": {"assay": "viability rescue of complex I mutant cybrids, primary screen, cell-based, galactose medium, ATP luminescence (AID 1645843;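 active means z-score of at least 1.8 in each of two replicates, scored against plate mean and spread of sample wells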;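 further: positive z means more ATP and so rescue of galactose-driven cybrid death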)", "details": "complex I mutant cybrid cells, 72 h, stronger effect = higher value"}, "[7]": {"assay": "survival rescue of mitochondrial mutant cells in low glucose, primary screen, MELAS cybrids, Rieske KO mouse fibroblasts, CellTiter-Glo (AID 1508586;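 active means mean z-score across replicates of 1.96 or higher in either the MELAS or the Rieske mutant cell line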;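 further: z relative to plate mean and SD of compound and empty wells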)"}, "[8]": {"biological_target": "NAD(+) hydrolase SARM1 (Homo sapiens) (UniProt Q6SZW1)", "sequence (Q6SZW1 whole entry, looked up)": "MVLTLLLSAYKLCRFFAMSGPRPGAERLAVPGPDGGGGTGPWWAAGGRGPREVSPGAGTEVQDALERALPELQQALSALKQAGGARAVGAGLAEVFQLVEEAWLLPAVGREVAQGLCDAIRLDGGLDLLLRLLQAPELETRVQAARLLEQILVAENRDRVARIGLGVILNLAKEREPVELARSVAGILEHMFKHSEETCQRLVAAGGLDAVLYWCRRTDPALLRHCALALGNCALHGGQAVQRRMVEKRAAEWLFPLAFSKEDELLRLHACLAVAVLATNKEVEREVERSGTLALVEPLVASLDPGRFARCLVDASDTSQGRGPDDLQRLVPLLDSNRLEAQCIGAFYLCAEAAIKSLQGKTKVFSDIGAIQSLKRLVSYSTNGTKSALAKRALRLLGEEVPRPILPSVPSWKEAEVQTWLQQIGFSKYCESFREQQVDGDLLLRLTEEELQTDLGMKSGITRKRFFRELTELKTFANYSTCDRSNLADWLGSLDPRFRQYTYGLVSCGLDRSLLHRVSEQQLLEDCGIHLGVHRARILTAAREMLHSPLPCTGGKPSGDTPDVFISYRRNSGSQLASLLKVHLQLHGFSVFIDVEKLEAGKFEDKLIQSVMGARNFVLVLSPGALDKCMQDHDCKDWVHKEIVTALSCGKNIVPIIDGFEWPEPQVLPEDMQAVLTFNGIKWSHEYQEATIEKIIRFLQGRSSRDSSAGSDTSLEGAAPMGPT", "assay": "SARM1 TIR NADase inhibitors, cell lysate, NAD-Glo luminescence (AID 1508614;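 active means compound whose remaining NAD level is above about 45 nM, limit read from the data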)", "details": "SAM-TIR HEK293T lysate NADase, at 1 µM, stronger effect = higher value"}, "[9]": {"details": "measured here: epithelial PC-3E GFP cell survival"}, "[10]": {"details": "measured here: mesenchymal TEM4-18 mCherry cell survival"}, "[11]": {"details": "stronger effect = lower value, cell number ratio, induced over uninduced"}, "[12]": {"details": "measured here: relative caspase fold change +Dox/-Dox"}, "[13]": {"details": "measured here: total cells with miR-34 induction, stronger effect = lower value"}, "[14]": {"details": "measured here: total cells without miR-34 induction"}, "[15]": {"details": "MELAS cybrid survival, CellTiter-Glo 48 h, stronger effect = higher value"}, "[16]": {"details": "Rieske KO mouse fibroblast survival, CellTiter-Glo 72 h"}},
  "note": "Where “and” joins values, the source holds several entries; their conditions need not be identical. Equal values may be shown once. A structure can be active in one record and inactive in another. Calls of active or inactive are those of the source.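 How the source made its calls, unless noted: active means at least 20% inhibition of 6-phosphogluconate dehydrogenase activity; inactive means the rest.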",
  "data": [
    {"smiles": "O=C(O)c1cccnc1C(=O)O", "values": [
      {"measurement": "parasite load remaining", "setting": "[1]", "value": "83.9% (inactive)"},
      {"measurement": "viability", "setting": "[1]", "value": 75.4, "unit": "%"},
      {"measurement": "inhibition", "setting": "[2]", "value": "2.35% (inactive)"},
      {"measurement": "red/green cell ratio (normalised)", "setting": "[3]", "value": "0.71 (inactive)"},
      {"measurement": "normalised cell number", "setting": "[3]; [9]", "value": 1.39},
      {"measurement": "normalised cell number", "setting": "[3]; [10]", "value": 0.99},
      {"measurement": "fold change", "setting": "[4]; [11]", "value": "0.98 (inactive) and 0.953 (inactive)"},
      {"measurement": "fold change", "setting": "[4]; [12]", "value": "1.66 and 1.07"},
      {"measurement": "cell count", "setting": "[4]; [13]", "value": "9820 and 8590"},
      {"measurement": "cell count", "setting": "[4]; [14]", "value": "10000 and 9010"},
      {"measurement": "luciferase signal", "setting": "[5]", "value": "84 AU (inactive)"},
      {"measurement": "z-score", "setting": "[6]", "value": "0.32 (inactive) and -0.225 (inactive)"}
    ]},
    {"smiles": "COc1cccc2c1CCC1CC(=O)CC[C@]21C", "note": "(some centres not stated)", "values": [
      {"measurement": "inhibition", "setting": "[2]", "value": "-1.22% (inactive)"},
      {"measurement": "red/green cell ratio (normalised)", "setting": "[3]", "value": "0.76 (inactive)"},
      {"measurement": "normalised cell number", "setting": "[3]; [9]", "value": 1},
      {"measurement": "normalised cell number", "setting": "[3]; [10]", "value": 0.76}
    ]},
    {"smiles": "O=C(/C=C/C(=O)Oc1ccccc1C(=O)O)Oc1ccccc1C(=O)O", "values": [
      {"measurement": "inhibition", "setting": "[2]", "value": "-15.7% (inactive)"},
      {"measurement": "red/green cell ratio (normalised)", "setting": "[3]", "value": "1.09 (inactive)"},
      {"measurement": "normalised cell number", "setting": "[3]; [9]", "value": 1.17},
      {"measurement": "normalised cell number", "setting": "[3]; [10]", "value": 1.27}
    ]},
    {"smiles": "COc1cc(OC)c2c(=O)c(-c3ccccc3)c(C)oc2c1OC", "values": [
      {"measurement": "inhibition", "setting": "[2]", "value": "-9.49% (inactive)"},
      {"measurement": "red/green cell ratio (normalised)", "setting": "[3]", "value": "1.02 (inactive)"},
      {"measurement": "normalised cell number", "setting": "[3]; [9]", "value": 1.09},
      {"measurement": "normalised cell number", "setting": "[3]; [10]", "value": 1.11}
    ]},
    {"smiles": "COC(=O)c1cc(=O)c(O)c2c(O)c(O)ccc2c1", "values": [
      {"measurement": "inhibition", "setting": "[2]", "value": "-4.56% (inactive)"},
      {"measurement": "red/green cell ratio (normalised)", "setting": "[3]", "value": "0.88 (inactive)"},
      {"measurement": "normalised cell number", "setting": "[3]; [9]", "value": 1.21},
      {"measurement": "normalised cell number", "setting": "[3]; [10]", "value": 1.06}
    ]},
    {"smiles": "O=c1cc(-c2ccc(O)cc2)oc2cc(O)cc(O)c12", "values": [
      {"measurement": "parasite load remaining", "setting": "[1]", "value": "95.8% (inactive) and 11.3% (inactive) and 116% (inactive)"},
      {"measurement": "viability", "setting": "[1]", "value": "94.9% and 100% and 77.5%"},
      {"measurement": "inhibition", "setting": "[2]", "value": "-0.0494% (inactive)"},
      {"measurement": "red/green cell ratio (normalised)", "setting": "[3]", "value": "0.91 (inactive)"},
      {"measurement": "normalised cell number", "setting": "[3]; [9]", "value": 1.2},
      {"measurement": "normalised cell number", "setting": "[3]; [10]", "value": 1.09},
      {"measurement": "z-score", "setting": "[7]; [15]", "value": "-0.412 (inactive)"},
      {"measurement": "z-score", "setting": "[7]; [16]", "value": 0.346},
      {"measurement": "luciferase signal", "setting": "[5]", "value": "64 AU (inactive)"},
      {"measurement": "z-score", "setting": "[6]", "value": "2.56 (active) and -0.305 (inactive)"}
    ]},
    {"smiles": "COc1cc(CNC(=O)CCCC/C=C/C(C)C)ccc1O", "values": [
      {"measurement": "inhibition", "setting": "[2]", "value": "18.7% (inactive)"},
      {"measurement": "red/green cell ratio (normalised)", "setting": "[3]", "value": "0.88 (inactive)"},
      {"measurement": "normalised cell number", "setting": "[3]; [9]", "value": 1.14},
      {"measurement": "normalised cell number", "setting": "[3]; [10]", "value": 1},
      {"measurement": "z-score", "setting": "[7]; [15]", "value": "-0.437 (inactive)"},
      {"measurement": "z-score", "setting": "[7]; [16]", "value": -0.16},
      {"measurement": "remaining NAD", "setting": "[8]", "value": "10 nM (inactive)"},
      {"measurement": "luciferase signal", "setting": "[5]", "value": "32 AU (inactive)"},
      {"measurement": "z-score", "setting": "[6]", "value": "0.07 (inactive) and 0.225 (inactive)"}
    ]},
    {"smiles": "CCCCOc1cc(CC2CNC(=O)N2)ccc1OC", "note": "(configuration not stated)", "values": [
      {"measurement": "inhibition", "setting": "[2]", "value": "1.84% (inactive)"},
      {"measurement": "red/green cell ratio (normalised)", "setting": "[3]", "value": "1.01 (inactive)"},
      {"measurement": "normalised cell number", "setting": "[3]; [9]", "value": 1.14},
      {"measurement": "normalised cell number", "setting": "[3]; [10]", "value": 1.15},
      {"measurement": "fold change", "setting": "[4]; [11]", "value": "0.994 (inactive) and 1.05 (inactive) and 0.91 (inactive)"},
      {"measurement": "fold change", "setting": "[4]; [12]", "value": "1.87 and 1.3 and 0.769"},
      {"measurement": "cell count", "setting": "[4]; [13]", "value": "10200 and 6130 and 8720"},
      {"measurement": "cell count", "setting": "[4]; [14]", "value": "10300 and 5830 and 9590"},
      {"measurement": "luciferase signal", "setting": "[5]", "value": "60 AU (inactive)"},
      {"measurement": "z-score", "setting": "[6]", "value": "0.26 (inactive) and -0.055 (inactive)"}
    ]}
  ]
}
